Assay results published in PubChem BioAssay.
Calls of active or inactive are those of the source.

Columns and labels:
[1] = small molecules captured by biotinylated probe aFSTL3 – biochemical, small-molecule microarray, fluorescence 635/667, stem cell growth factor project, primary screen (AID 1064); conditions: higher = more signal;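 also: measures binding of the biotinylated anti-FSTL3 antibody to printed compounds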
[2] = binders from COS7 lysate, DM2A8 probe, primary screen, torsin A project, cell lysate, small-molecule microarray, fluorescence 635/667 (AID 1065); conditions: higher = more signal, COS7 lysate expressing mutant human TOR1A
[3] = small molecules captured by biotinylated probe aFGF2 – biochemical, small-molecule microarray, fluorescence 635/667, stem cell growth factor project, primary screen (AID 1067); conditions: higher = more signal;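 also: measures binding of biotinylated aFGF2 protein to printed compounds on slides; z-score merges feature fluorescence and signal-to-noise across triplicate slides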
[4] = small molecules captured by biotinylated probe aFGF10 – biochemical, small-molecule microarray, fluorescence 635/667, stem cell growth factor project, primary screen (AID 1071); conditions: higher = more signal;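 also: score merges 667 nm spot intensity and signal to noise from triplicate slides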
[5] = biological target: Neurogenic locus notch homolog protein 2 (Homo sapiens) (UniProt Q04721); assay: small molecules binding Notch2 protein – biochemical, small-molecule microarray, 635 nm fluorescence, stem cell growth factors, primary screen (AID 1073); conditions: higher = more signal
[6] = biological target: Pro-neuregulin-1, membrane-bound isoform (Homo sapiens) (UniProt Q02297); assay: small molecules binding neuregulin-1 protein – biochemical, small-molecule microarray, fluorescence 635/667, psychiatric disease protein project, primary screen (AID 1075); conditions: NRG1 binding, 635 nm fluorescence, higher = more signal;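 also: score combines 667 nm spot fluorescence with signal to noise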
[7] = test system: Neuregulin-1 EGF-like domain; assay: small molecules binding NRG1 EGF domain – biochemical, small-molecule microarray, 635 nm fluorescence, primary screen (AID 1081); conditions: higher = more signal;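 also: binding of the protein to compounds printed on small-molecule microarray slides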
[8] = FRG1 expression reporter modulators in myotubes – cell-based, C2C12 myotubes, firefly/Renilla luciferase, luminescence, FRG1 inhibition for FSHD, primary screen (AID 1084); conditions: FRG1 promoter luciferase, higher = more signal, called active from +8 up or from −8 down
[9] = small molecules captured by biotinylated probe aFST – biochemical, small-molecule microarray, fluorescence 635/667, stem cell growth factor project, primary screen (AID 1086); conditions: higher = more signal;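 also: score merges 667 nm fluorescence with signal-to-noise of each printed compound spot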
[10] = binders of probe aHhip on microarray, primary screen, stem cell growth factor project, biochemical, small-molecule microarray, fluorescence 635/667 (AID 1087); conditions: higher = more signal;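 also: score merges spot fluorescence at 667nm with spot signal to noise ratio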
[11] = test system: PRMT1 (protein arginine N-methyltransferase 1); assay: small molecules binding arginine methyltransferase PRMT1 – biochemical, small-molecule microarray, 635 nm fluorescence, primary screen (AID 1088); conditions: higher = more signal;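 also: binding of Prmt1 protein to compounds spotted on small-molecule microarray slides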
[12] = growth effects on S. cerevisiae YJM789 – YJM789 clinical isolate, OD600, 24 h, basal, primary screen (AID 1089); conditions: higher = more signal, called active from +8 up or from −8 down;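 also: growth of clinical yeast isolate S. cerevisiae YJM 789 seeded 1000 cells per well; test concentration not given here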
[13] = S. pombe growth modifiers, basal conditions – strain 972, OD600, 24 h, no modulator, primary screen (AID 1090);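 also: basal condition with compound alone and no growth modifier present; test concentration not given here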; conditions: S. pombe 972 growth, higher = more signal, called active from +8 up or from −8 down
[14] = budding yeast growth modifiers under rapamycin – strain BY4716, OD600, 96 h, primary screen (AID 1091); also: test concentration not given here; conditions: S. cerevisiae BY4716 + rapamycin, higher = more signal, called active from +8 up or from −8 down
[15] = biological target: Torsin-1A-interacting protein 2 (Homo sapiens) (UniProt Q8NFQ8); assay: small molecules binding lysate-expressed LULL1 – cell lysate, human LULL1 lysate, 635/667 nm fluorescence, primary screen (AID 1092); conditions: small-molecule microarray, hLULL1 lysate binding, 635 nm fluorescence; higher = more signal;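 also: probe is lysate of COS7 cells overexpressing human LULL1; score merges per-feature 667 nm fluorescence with signal-to-noise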
[16] = optical density change of DRC41 E. coli – strain DRC41, OD650, 24 h, E. coli filamentation project, primary screen (AID 1093);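 also: MC1000 strain lacking acrAB efflux and sulA so SOS filamentation is blocked; test concentration not given here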; conditions: E. coli DRC41 growth, higher = more signal, called active from +8 up or from −8 down
[17] = probe aLefty2 binding to arrayed compounds – biochemical, biotinylated probe, 635/667 nm fluorescence, primary screen (AID 1094); conditions: small-molecule microarray, higher = more signal;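 also: score merges spot fluorescence near 667 nm with spot signal-to-noise ratio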
[18] = test system: Noggin (protein binding on small-molecule microarray); assay: small molecules binding Noggin protein – biochemical, 635/667 nm fluorescence, primary screen (AID 1095); conditions: 635 nm fluorescence, higher = more signal;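 also: score merges 667 nm feature fluorescence with signal to noise over triplicate slides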
[19] = biological target: Neurogenic locus notch homolog protein 3 (Homo sapiens) (UniProt Q9UM47); assay: small molecules binding NOTCH3 protein – biochemical, 635/667 nm fluorescence, primary screen (AID 1096); conditions: small-molecule microarray, 635 nm fluorescence, higher = more signal
[20] = probe aEGFR binding to arrayed compounds – biochemical, biotinylated probe, 635/667 nm fluorescence, primary screen (AID 1097); conditions: small-molecule microarray, higher = more signal;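 also: probe is a biotinylated anti-EGFR antibody binding compounds printed on slides; score combines fluorescence near 667 nm and signal to noise of each spot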

Pro-neuregulin-1, membrane-bound isoform (Homo sapiens), sequence (Q02297 whole entry, looked up, the tested form may be a part, canonical isoform): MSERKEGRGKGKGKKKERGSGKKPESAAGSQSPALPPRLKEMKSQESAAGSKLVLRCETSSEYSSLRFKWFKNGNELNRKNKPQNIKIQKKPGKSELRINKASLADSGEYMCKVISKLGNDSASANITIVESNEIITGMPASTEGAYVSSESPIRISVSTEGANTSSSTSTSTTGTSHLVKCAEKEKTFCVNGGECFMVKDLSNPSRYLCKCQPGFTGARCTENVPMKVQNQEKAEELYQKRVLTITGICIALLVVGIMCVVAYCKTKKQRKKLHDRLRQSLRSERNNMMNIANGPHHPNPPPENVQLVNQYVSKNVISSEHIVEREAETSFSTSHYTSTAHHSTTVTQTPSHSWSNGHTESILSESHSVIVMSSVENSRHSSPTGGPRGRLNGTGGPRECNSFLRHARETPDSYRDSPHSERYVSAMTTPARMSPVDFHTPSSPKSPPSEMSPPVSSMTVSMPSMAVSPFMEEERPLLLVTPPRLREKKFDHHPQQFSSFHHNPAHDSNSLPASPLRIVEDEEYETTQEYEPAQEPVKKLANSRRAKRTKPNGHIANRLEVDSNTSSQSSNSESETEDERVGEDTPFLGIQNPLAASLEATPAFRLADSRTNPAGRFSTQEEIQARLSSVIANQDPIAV
Neurogenic locus notch homolog protein 2 (Homo sapiens), sequence (Q04721 whole entry, looked up, canonical isoform): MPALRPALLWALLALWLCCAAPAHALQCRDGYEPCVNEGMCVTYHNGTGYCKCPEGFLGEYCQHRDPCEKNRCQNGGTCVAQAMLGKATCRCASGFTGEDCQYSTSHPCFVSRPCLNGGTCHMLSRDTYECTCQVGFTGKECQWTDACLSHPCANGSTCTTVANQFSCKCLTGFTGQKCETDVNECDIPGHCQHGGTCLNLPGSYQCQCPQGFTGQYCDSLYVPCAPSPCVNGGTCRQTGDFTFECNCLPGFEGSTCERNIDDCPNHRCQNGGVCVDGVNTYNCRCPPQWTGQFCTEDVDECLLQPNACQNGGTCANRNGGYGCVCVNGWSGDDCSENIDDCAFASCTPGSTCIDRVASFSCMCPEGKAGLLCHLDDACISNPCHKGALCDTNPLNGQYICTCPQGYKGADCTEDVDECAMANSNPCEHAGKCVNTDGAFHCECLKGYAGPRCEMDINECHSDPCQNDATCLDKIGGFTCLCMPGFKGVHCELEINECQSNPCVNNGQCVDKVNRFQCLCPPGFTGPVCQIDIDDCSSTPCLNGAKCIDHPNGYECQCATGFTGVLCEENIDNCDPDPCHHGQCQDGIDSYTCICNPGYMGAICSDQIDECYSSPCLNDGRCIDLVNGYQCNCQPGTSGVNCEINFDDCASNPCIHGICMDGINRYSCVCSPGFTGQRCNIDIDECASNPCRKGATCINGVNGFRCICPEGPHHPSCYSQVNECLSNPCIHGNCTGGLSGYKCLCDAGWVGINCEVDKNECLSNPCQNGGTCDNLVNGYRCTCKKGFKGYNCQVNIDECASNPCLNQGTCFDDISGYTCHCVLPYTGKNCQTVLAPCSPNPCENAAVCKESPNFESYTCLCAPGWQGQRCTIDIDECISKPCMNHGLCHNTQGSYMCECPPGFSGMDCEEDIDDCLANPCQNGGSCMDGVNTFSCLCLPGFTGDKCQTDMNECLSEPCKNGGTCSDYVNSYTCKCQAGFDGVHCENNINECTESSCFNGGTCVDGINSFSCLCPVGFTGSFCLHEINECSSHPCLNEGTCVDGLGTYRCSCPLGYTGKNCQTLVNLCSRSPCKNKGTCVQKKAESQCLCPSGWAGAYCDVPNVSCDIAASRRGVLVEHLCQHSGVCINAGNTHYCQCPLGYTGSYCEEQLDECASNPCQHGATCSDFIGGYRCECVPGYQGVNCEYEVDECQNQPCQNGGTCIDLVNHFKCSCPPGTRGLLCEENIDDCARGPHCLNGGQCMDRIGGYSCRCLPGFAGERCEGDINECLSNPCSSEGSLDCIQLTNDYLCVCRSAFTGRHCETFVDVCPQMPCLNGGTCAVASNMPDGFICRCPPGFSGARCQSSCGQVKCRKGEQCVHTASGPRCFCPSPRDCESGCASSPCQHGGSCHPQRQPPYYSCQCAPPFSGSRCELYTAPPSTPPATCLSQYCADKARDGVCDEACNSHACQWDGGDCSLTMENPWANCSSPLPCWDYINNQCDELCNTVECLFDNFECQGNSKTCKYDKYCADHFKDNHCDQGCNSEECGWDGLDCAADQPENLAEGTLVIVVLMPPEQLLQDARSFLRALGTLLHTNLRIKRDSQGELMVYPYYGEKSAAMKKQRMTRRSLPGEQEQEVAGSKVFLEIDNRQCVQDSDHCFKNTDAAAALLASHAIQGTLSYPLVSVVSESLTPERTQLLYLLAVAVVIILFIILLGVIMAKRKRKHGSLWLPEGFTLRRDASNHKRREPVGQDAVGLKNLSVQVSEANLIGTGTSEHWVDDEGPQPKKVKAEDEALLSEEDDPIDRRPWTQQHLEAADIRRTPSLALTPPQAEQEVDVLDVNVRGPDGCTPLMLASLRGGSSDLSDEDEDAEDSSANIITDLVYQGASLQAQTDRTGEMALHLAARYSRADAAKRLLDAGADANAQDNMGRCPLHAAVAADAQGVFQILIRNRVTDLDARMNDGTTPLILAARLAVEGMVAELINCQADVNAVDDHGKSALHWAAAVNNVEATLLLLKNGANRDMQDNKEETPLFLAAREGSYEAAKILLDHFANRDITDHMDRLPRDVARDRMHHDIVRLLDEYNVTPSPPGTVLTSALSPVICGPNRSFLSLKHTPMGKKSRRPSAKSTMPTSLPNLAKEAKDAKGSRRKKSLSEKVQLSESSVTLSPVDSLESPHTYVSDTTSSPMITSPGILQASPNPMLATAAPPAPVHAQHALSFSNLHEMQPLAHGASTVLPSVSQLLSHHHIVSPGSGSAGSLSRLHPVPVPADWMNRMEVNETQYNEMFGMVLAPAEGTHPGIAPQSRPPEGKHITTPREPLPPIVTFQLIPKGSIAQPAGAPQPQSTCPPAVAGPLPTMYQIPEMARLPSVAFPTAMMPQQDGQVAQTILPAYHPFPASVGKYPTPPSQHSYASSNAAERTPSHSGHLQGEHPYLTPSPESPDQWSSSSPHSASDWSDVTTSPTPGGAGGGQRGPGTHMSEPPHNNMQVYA
Torsin-1A-interacting protein 2 (Homo sapiens), sequence (Q8NFQ8 whole entry, looked up): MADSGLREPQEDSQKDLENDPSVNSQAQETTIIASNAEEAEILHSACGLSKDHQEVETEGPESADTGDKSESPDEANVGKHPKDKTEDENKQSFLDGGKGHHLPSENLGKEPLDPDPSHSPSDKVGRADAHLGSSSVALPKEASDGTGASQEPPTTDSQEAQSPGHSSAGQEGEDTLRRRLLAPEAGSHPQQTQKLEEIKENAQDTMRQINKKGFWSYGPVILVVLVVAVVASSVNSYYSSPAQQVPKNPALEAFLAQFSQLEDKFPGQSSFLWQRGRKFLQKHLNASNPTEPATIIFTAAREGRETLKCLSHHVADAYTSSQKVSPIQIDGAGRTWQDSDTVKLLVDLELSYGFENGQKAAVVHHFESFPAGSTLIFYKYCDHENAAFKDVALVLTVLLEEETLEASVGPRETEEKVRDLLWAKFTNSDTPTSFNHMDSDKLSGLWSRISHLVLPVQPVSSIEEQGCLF

Row | Compound | composite z-score [1] | composite z-score [2] | composite z-score [3] | composite z-score [4] | composite z-score [5] | composite z-score [6] | composite z-score [7] | z-score [8] | composite z-score [9] | composite z-score [10] | composite z-score [11] | z-score [12] | z-score [13] | z-score [14] | composite z-score [15] | z-score [16] | composite z-score [17] | composite z-score [18] | composite z-score [19] | composite z-score [20]
1 | COCCCNC(=O)[C@@]1(Cc2ccccc2N=[N+]=[N-])COC(c2ccc(OCCCO)cc2)=N1 | 0.846 | 0.0792 | 0.146 | 0.805 | 1 | 1.54 | 1.27 | 0.554 (inactive) | 0.734 | -0.274 | 1.43 | -0.0885 (inactive) | -1.52 (inactive) | 0.0734 (inactive) | 3.13 | 1.39 (inactive) | 0.219 | 0.0137 | 0.0417 | 0.507
2 | C=C(COC)/C(=C/C[C@H](OC(C)=O)c1ccc(OCCO)cc1)c1cc(C(=O)OC)ccc1OC | -0.391 | 1.91 | -0.1 | 1.03 | 0.277 | 0.697 | 1.24 | -0.658 (inactive) | 0.0308 | -0.476 | 1.53 | 0.092 (inactive) | -1.08 (inactive) | -0.656 (inactive) | 0.914 | 1.23 (inactive) | -0.119 | 1.68 | 0.794 | -0.126
3 | Cc1ccccc1C(O)C1C=CC2C(=O)N(C)C(=O)C2N1N(c1ccccc1)c1ccccc1 (stereo not given) | 1.01 | -0.038 | 0.149 | 0.113 | 0.483 | -0.53 | -0.878 | -0.0079 (inactive) | 0.606 | 0.0077 | -0.437 | 0.787 (inactive) | 0.503 (inactive) | 0.753 (inactive) | -0.604 | -0.717 (inactive) | 0.756 | -0.177 | -0.899 | 0.409
4 | [N-]=[N+]=Nc1ccccc1[C@H]1OC(c2ccc(OCCCO)cc2)=N[C@@]1(CCS(=O)(=O)c1ccccc1)C(=O)NCCN1CCOCC1 | 0.052 | 0.0825 | 0.115 | 0.839 | 1.28 | 1.35 | 1.12 | 5.72 (inactive) | 1.58 | -0.166 | 1.55 | 0.299 (inactive) | 1.13 (inactive) | 0.683 (inactive) | 3.3 | 0.17 (inactive) | 0.414 | 0.55 | 0.839 | 0.154
5 | COC1OC[C@]2(C)[C@H]3C4=C(CN2C(=O)OC(C)(C)C)[C@H](C)C(CO)C(CO)C4CC[C@@H]13 (stereo not given in full) | 1.99 | 0.473 | 0.236 | 0.557 | 1.79 | 1.82 | 1.25 | 2.38 (inactive) | 1.85 | 1 | 1.18 | 0.58 (inactive) | 1.22 (inactive) | 0.867 (inactive) | 3.44 | -0.172 (inactive) | 0.858 | -0.05 | 0.96 | 0.187
6 | O=C1C[C@@](C(=O)NCCN2CCOCC2)(c2ccc([N+](=O)[O-])cc2)[C@@H](c2ccc(CO)cc2I)N1C1CCCCC1 | -0.218 | -0.0103 | -0.0736 | 0.262 | 0.64 | 0.148 | 1.43 | 1.21 (inactive) | -0.0352 | -0.0717 | 1.3 | -1.9 (inactive) | -2.09 (inactive) | -1.05 (inactive) | 2.79 | 0.685 (inactive) | -0.147 | 0.914 | 0.91 | -0.0963
7 | COCCOC(=O)N1C(=O)[C@@]2(c3cc(C#CC4=CCCCC4)ccc31)[C@H](c1ccc(OCCO)cc1)N1[C@H](c3ccccc3)[C@H](c3ccccc3)OC(=O)[C@H]1[C@@H]2C(=O)NC[C@H](O)c1ccccc1 | 0.82 | 0.366 | -0.0032 | 0.246 | 1.24 | -0.118 | 1.15 | 0.745 (inactive) | 1.44 | 0.187 | 1.54 | 2.04 (inactive) | 0.798 (inactive) | 5.7 (inactive) | 2.6 | 0.546 (inactive) | 0.789 | 1.11 | 1.07 | 0.108
8 | CC(=O)NCCCC[C@@H]1NC(=O)[C@H]2C[C@@H](C(=O)NCCCC[N+](C)(C)C)[C@@H](c3cccc(OCCO)c3)N2C1=O | -0.188 | 1.86 | -0.0319 | 1.23 | 0.165 | 0.4 | 1.14 | 0.647 (inactive) | 0.593 | 0.24 | 1.41 | -0.369 (inactive) | -1.27 (inactive) | -1.92 (inactive) | 1.97 | 1.08 (inactive) | 0.0503 | 1.81 | 1.01 | 0.162
9 | COc1ccc([Si](C)(C)[C@H]2[C@H](CC(=O)N(CCO)Cc3ccccc3)O[C@@]3(C(=O)N(Cc4cccc(N5CCOC5=O)c4)c4ccccc43)[C@@H]2C)cc1 | -0.243 | 0.635 | -0.0737 | 0.171 | 0.0078 | 1.2 | 0.974 | -0.551 (inactive) | -0.0174 | 0.176 | 1.56 | -0.0337 (inactive) | -0.166 (inactive) | 3.02 (inactive) | 1.35 | 1.17 (inactive) | -0.0724 | 0.722 | 0.403 | -0.167
